Results filed as inconclusive are left out. Active and inactive are the calls of the source. Calls come from the whole dose curve; as a rule, active = well fitted inhibition curve with a large enough effect; inconclusive = small, poorly fitted or top-dose-only effect; inactive = flat fitted curve, though single readings scatter. *1 amine or outer side, *2 acyl side, *3 side chain or, on linkers, in order; H or OH if unused. Where a SMILES comes first, the peptide text is derived from it. Bridges are numbered along the chain shown (N, C = ends). X6 = O=C(CCC[*:2])[*:1]
molecular target: Calcium and integrin-binding protein 1 (Homo sapiens) (UniProt Q99828); assay: Primary qHTS for Identification of Calcium Integrin Binding Protein 1 (CIB1) Competitor (AID 1508620); settings: CIB1-GST / FITC-alphaIIb peptide fluorescence polarization; series mostly up to 57.7 µM; activity change, negative = inhibition: at the top concentration;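 note: GST tagged CIB1 binding a fluorescein labelled alphaIIb integrin peptide tracer; top concentration of the series differs between compounds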
Sequence (Q99828 whole entry, looked up): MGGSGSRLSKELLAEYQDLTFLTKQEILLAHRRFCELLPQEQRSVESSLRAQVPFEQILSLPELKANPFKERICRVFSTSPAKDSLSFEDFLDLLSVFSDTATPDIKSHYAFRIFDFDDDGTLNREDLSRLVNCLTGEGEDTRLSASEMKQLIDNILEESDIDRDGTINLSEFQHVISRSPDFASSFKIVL
In short: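 CIB1-GST (1 uM final) and compound incubated 15 min at room temperature before adding FITC-alphaIIb peptide tracer (100 nM final). Competition for binding read by fluorescence polarization (ex 480, em 540) after another 15 min at room temperature.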
% is set by controls: 0 for no effect and ±100 for the full control effect.

Row | SMILES | Potency | activity change, negative = inhibition
1 | NCc1ccc(OCCCc2sc(-c3ccc4c(c3)/C(=N/Nc3nc5ccccc5s3)CCC4)nc2C(=O)O)cc1 | inactive | –
2 | COc1cc(/C=C/C(=O)OC(C)(C)C(OC2OC(CO)C(O)C(O)C2O)C(=O)OCc2ccc(OC3OC(CO)C(O)C(O)C3O)cc2)ccc1O (centres undefined) | – | -2.54% [at 30.2 µM] (inactive)
3 | COc1ccccc1[C@@H]1C2=C(CC(C)(C)CC2=O)Nc2n[nH]c(C(F)(F)F)c21 | – | -2.11% [at 114 µM] (inactive)
4 | CC(C)[C@H]1CCC(CO)=C[C@@H]1/C=C(\CO)C(=O)O | – | -0.828% [at 114 µM] (inactive)
5 | CC(=O)c1c(C)cc(O)cc1O[C@@H]1O[C@H](CO)[C@@H](O)[C@H](O)[C@H]1O | – | -0.555% (inactive)
6 | CC(C)CC(=O)OC[C@H]1O[C@@](COC(=O)CC(C)C)(O[C@H]2O[C@H](CO)[C@@H](O)[C@H](O)[C@H]2OC(=O)CC(C)C)[C@@H](OC(=O)CC(C)C)[C@@H]1O | – | -3.28% [at 30.2 µM] (inactive)
7 | CC(C)CC(=O)n1cc(C(N)=O)c(=O)cc1C(O)c1ccccc1 (centres undefined) | – | -13% (inactive)
8 | COc1cc(C2Oc3c(OC)cc(/C=C/C(=O)OC[C@H]4O[C@@H](OC(C)(C)C(=O)O)[C@H](O)[C@@H](O)[C@@H]4O)cc3C2CO)ccc1O (some centres undefined) | – | 0.591% [at 30.2 µM] (inactive)
9 | COc1c(C(CC(C)C)OC(C)=O)ccc(Oc2c(O)cc(C)cc2/C=C/C(C)=O)c1C(=O)O (centres undefined) | – | -18.5% (inactive)
10 | COc1cc(-c2cccc(O)c2)cc2c1OCO2 | – | -2.11% [at 114 µM] (inactive)
11 | C=C[C@](C)(CC/C=C(\C)C(=O)O)O[C@@H]1OC[C@H](O)[C@H](O)[C@H]1O | – | -11.9% (inactive)
12 | COc1cc(C2OCC3C(c4ccc(OC5OC(CO)C(O)C(O)C5O)c(OC)c4)OCC23)ccc1O (centres undefined) | – | -7.36% (inactive)
13 | CC(=O)O[C@H]1[C@H](C)[C@@H](O)[C@H]2[C@@H]1C=C(C(=O)O)[C@H]1C[C@@H]3[C@H]([C@H]21)[C@H]1C(=O)O[C@@H]2CC[C@@]3(C)O[C@]1(O)[C@@H]2C | – | 2.82% (inactive)
14 | CC1=CCC2C(C)(CO)CCCC2(CO)C1CO (centres undefined) | – | -6.49% [at 114 µM] (inactive)
15 | O=C(NN1CCCCC1)c1nn(-c2ccc(Cl)cc2Cl)c(-c2ccc(C#Cc3ccc(C(F)(F)F)cc3)s2)c1CNS(=O)(=O)N1CCCC1 | – | 3.06% [at 114 µM] (inactive)
16 | CO[C@H]1C=C2C(CC[C@H](O[C@@H]3O[C@H](CO)[C@@H](O)[C@@H](O)[C@H]3O)C2(C)C)[C@]2(C)CC[C@]3(C)C([C@H](C)C(O)C(C=C(C)C)O[C@@H]4O[C@H](CO)[C@@H](O)[C@@H](O)[C@H]4O)CC[C@@]3(C)C12 (some centres undefined) | – | 1.63% [at 30.2 µM] (inactive)
17 | COC(=O)C1=CO[C@@H](O[C@@H]2O[C@H](CO[C@@H]3O[C@H](COC(=O)/C=C/c4ccc(O)cc4)[C@@H](O)[C@H](O)[C@H]3O)[C@@H](O)[C@H](O)[C@H]2O)[C@@H]2C(CO)=CC[C@H]12 | – | 1.47% [at 30.2 µM] (inactive)
18 | CC1NC(=O)CNC(=O)C(C(C)C)NC(=O)C2CCCN2C(=O)C(C(C)C)NC(=O)C(Cc2c[nH]c3ccccc23)NC1=O (centres undefined) (cyclo(GAWVPV); configuration not given here) | – | 0.42% [at 30.2 µM] (inactive)
19 | CC(C)=CCCC1(C)Oc2cc3c(c4c2C2C(O4)C(C)(O)CCC21)CN(C(CCC(=O)O)C(=O)O)C3=O (centres undefined) | – | -8.15% (inactive)
20 | CN[C@@H]1[C@@H](O)[C@@H](O[C@@H]2[C@@H](O)[C@H](O[C@H]3O[C@H](CN)[C@@H](O)[C@H](O)[C@H]3O)[C@@H](N)C[C@H]2NC(=O)[C@@H](O)CN)OC[C@]1(C)O | – | 0.192% [at 114 µM] (inactive)

Row | SMILES | Potency | activity change, negative = inhibition
21 | COc1cc(/C=C/C(=O)O[C@H]2[C@H](O)[C@@H](CO)O[C@@]2(CO)O[C@H]2O[C@H](COC(=O)c3ccc(O)cc3)[C@@H](O)[C@H](O)[C@H]2O)cc(OC)c1OC | – | 5.12% [at 30.2 µM] (inactive)
22 | CC(=O)OCC(=O)O[C@@H]1[C@H]2[C@@H](OC(=O)c3ccccc3)[C@@H](C)C[C@]2(O)[C@H](OC(C)=O)C2(C)[C@H]3CC(C)(C)C(=O)[C@@H]3CC1(OC(C)=O)[C@@H]2OC(C)=O (some centres undefined) | – | -3.47% [at 30.2 µM] (inactive)
23 | CC[C@H](C)[C@@H]1NC(=O)[C@H](Cc2ccc(OC)cc2)NC(=O)CCCSC[C@@H](C(=O)N2CCC[C@H]2C(=O)N[C@@H](CC(C)C)C(=O)NCC(N)=O)NC(=O)[C@H](CC(N)=O)NC(=O)[C@H](CCC(N)=O)NC1=O (Y(Me)IQNCPLG-NH2; linker N-5 via X6) | – | 1.44% (inactive)
24 | CC(O)(CC(=O)O)CC(=O)O[C@@H]1[C@@H](O)[C@H](OCCc2ccccc2)O[C@H](CO)[C@H]1O (some centres undefined) | – | 4.23% (inactive)
25 | CC1CCC2(C(=O)OC3OC(CO)C(O)C(O)C3O)CCC3(C)C(=CCC4C5(C)CC(O)C(O)C(C)(C(=O)O)C5CCC43C)C2C1(C)O (centres undefined) | – | 4.06% [at 30.2 µM] (inactive)
26 | C=C1C[C@]23C[C@H]1CC[C@H]2[C@@]12C=C[C@H](O)[C@@](C)(C(=O)O1)[C@H]2[C@@H]3C(=O)O | – | 2.09% (inactive)
27 | CC1=C(C)C(=O)OC(C(C)C2C(O)CC3C4C5OC5C5(O)CC(OC6OC(CO)C(O)C(O)C6O)CC(O)C5(C)C4CCC32C)C1 (centres undefined) | – | -2.32% [at 30.2 µM] (inactive)
28 | COC1C=C([C@@H]2CC=C3[C@@]4(C)C(CC[C@]32C)[C@@]2(C)C=CC(=O)C(C)(C)C2C[C@H]4OC(C)=O)C(=O)O1 (some centres undefined) | – | -5.01% (inactive)
29 | COc1cc(/C=C/CO)ccc1O[C@@H]1O[C@H](CO)[C@@H](O)[C@H](O)[C@H]1O | – | 2.31% (inactive)
30 | C[C@@H]1O[C@@H](O[C@@H]2[C@@H](O)[C@H](O[C@@H]3[C@@H](O)[C@@H](O)[C@H](O[C@H]4[C@H](OC(=O)[C@]56CCC(C)(C)C[C@H]5C5=CCC7[C@@]8(C)C[C@H](O)[C@H](O[C@@H]9O[C@H](C(=O)O)[C@@H](O)[C@H](O)[C@H]9O)[C@@](C)(CO)C8[C@H](O)C[C@@]7(C)[C@]5(C)CC6)OC[C@H](O)[C@@H]4O)O[C@H]3C)OC[C@H]2O)[C@H](O)[C@H](O)[C@H]1O (some centres undefined) | – | 3.71% [at 12.4 µM] (inactive)
31 | CCC[C@@H]1C[C@@H](C(=O)N[C@H](C(C)Cl)[C@H]2O[C@H](SC)[C@H](O)[C@@H](O)[C@H]2O)N(C)C1 (some centres undefined) | – | 0.966% [at 114 µM] (inactive)
32 | COC(=O)[C@@]1(O)C=CC[C@@H]2[C@@]3(C)C[C@@H](c4ccoc4)OC(=O)[C@H]3CC[C@]21C | – | -1.71% (inactive)
33 | CC(C)CC(=O)O[C@@H]1OC=C(CO[C@@H]2O[C@H](CO[C@@H]3O[C@H](CO)[C@@H](O)[C@H](O)[C@H]3O)[C@@H](O)[C@H](O)[C@H]2O)[C@H]2C[C@H](O)[C@@H](CO)[C@@H]12 | – | -3.51% [at 30.2 µM] (inactive)
34 | O=C(/C=C/c1ccccc1)OCC1=CC[C@@H]2C(C(=O)O)=CO[C@@H](O[C@@H]3O[C@H](CO)[C@@H](O)[C@H](O)[C@H]3O)[C@H]12 | – | 0.537% (inactive)
35 | O=C(O)CCc1cccc(O[C@@H]2O[C@H](CO)[C@@H](O)[C@H](O)[C@H]2O)c1O | – | -4.98% (inactive)
36 | CCOC(=O)c1ccc(N(C)c2csc(-c3ccccc3)n2)cc1 | – | 0.302% [at 114 µM] (inactive)
37 | COc1cc(C[C@H]2COC(=O)[C@@H]2Cc2ccc(O)c(OC)c2)ccc1O | – | -6.25% (inactive)
38 | COc1ccc(/C=C/C(=O)O[C@@H]2[C@@H](OC(C)=O)[C@@H](OC(C)=O)[C@H](O[C@H]3[C@@H]4C=CO[C@@H](O[C@@H]5O[C@H](CO)[C@@H](O)[C@H](O)[C@H]5O)[C@@H]4[C@@]4(CO)O[C@@H]34)O[C@H]2C)cc1O | – | 1.12% [at 30.2 µM] (inactive)
39 | CC(=O)OC[C@]1(O)[C@H]2[C@H](OC(=O)CC(C)C)OC=C(CO[C@@H]3O[C@H](CO)[C@@H](O)[C@H](O)[C@H]3O)[C@H]2C[C@@H]1O | – | 1.32% (inactive)

— PubChem BioAssay (NCATS)
